Laboratory results from the supplement of paper PMC8371130.
Where a name gives a salt, the structure may show the parent alone.

system: HL-1; test: relative cell viability (CellTiter-Glo) vs DMSO control (% of DMSO control); higher = more viable cells; settings: oxygen condition: hypoxia 48 h (1% O2) + reoxygenation 24 h; 200 nM
Outline: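 HL-1 mouse atrial cardiomyocytes were plated in 384-well plates at 1000 cells per well together with compounds at 40, 200, 1000 or 5000 nM in 0.01% DMSO. One day later, cells went to a hypoxic workstation (1% O2) for 48 h, then were reoxygenated for 24 h in a normal incubator, or stayed in normoxia for the same time. Cell viability was read by CellTiter-Glo luminescence and normalised to vehicle-treated control cells.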

Row | Compound | relative cell viability
1 | Cc1onc(-c2ccccc2)c1C(=O)N[C@@H]1C(=O)N2[C@@H]1SC(C)(C)[C@@H]2C(=O)O [Oxacillin sodium monohydrate] | 107
2 | O=C(CCCCCCC(=O)Nc1ccccc1)NO [Vorinostat] | 105
3 | CC1CCc2c(N3CCC(O)CC3)c(F)cc3c(=O)c(C(=O)O)cn1c23 (centres undefined) [Nadifloxacin] | 104
4 | CCN(CCCc1ccccc1)CCCc1ccccc1 [Alverine Citrate] | 110
5 | CC(=O)O[C@H]1C[C@@H]2CC[C@@H]3[C@H](CC[C@@]4(C)[C@H]3C[C@H]([N+]3(C)CCCCC3)[C@@H]4OC(C)=O)[C@@]2(C)C[C@@H]1N1CCCCC1 [Vecuronium Bromide] | 118
6 | CNCCC(Oc1ccc(C(F)(F)F)cc1)c1ccccc1 (centres undefined) [Fluoxetine  HCl] | 109
7 | CCCNC(C)C(=O)Nc1ccccc1C (centres undefined) [Prilocaine] | 101
8 | Cc1c(N(C)C)c(=O)n(-c2ccccc2)n1C [Amidopyrine] | 111
9 | CCCCN1CCCCC1C(=O)Nc1c(C)cccc1C (centres undefined) [Bupivacaine hydrochloride] | 105
10 | O=C1c2c(O)ccc(O)c2C(=O)c2c(NCCNCCO)ccc(NCCNCCO)c21 [Mitoxantrone Hydrochloride] | 4.55
11 | CO[C@H]1C[C@@H]2CC[C@@H](C)[C@@](O)(O2)C(=O)C(=O)N2CCCC[C@H]2C(=O)O[C@H]([C@H](C)C[C@@H]2CC[C@@H](OC(=O)C(C)(CO)CO)[C@H](OC)C2)CC(=O)[C@H](C)/C=C(\C)[C@@H](O)[C@@H](OC)C(=O)[C@H](C)C[C@H](C)/C=C/C=C/C=C/1C [Temsirolimus] | 67.6
12 | C[C@@H]1C[C@H]2[C@@H]3C[C@H](F)C4=CC(=O)C=C[C@]4(C)[C@@]3(F)[C@@H](O)C[C@]2(C)[C@@]1(O)C(=O)CO [Flumethasone] | 97.4
13 | C#C[C@]1(OC(C)=O)CC[C@H]2[C@@H]3CCC4=C[C@@H](OC(C)=O)CC[C@@H]4[C@H]3CC[C@@]21C [Ethynodiol diacetate] | 103
14 | CS(=O)(=O)c1ccc(C2=C(c3ccccc3)C(=O)OC2)cc1 [Rofecoxib] | 97.5
15 | NS(=O)(=O)c1cc2c(cc1Cl)N=C(CSCc1ccccc1)NS2(=O)=O [Benzthiazide] | 99.8
16 | CC[C@H]1OC(=O)[C@H](C)[C@@H](O[C@H]2C[C@@](C)(OC)[C@@H](O)[C@H](C)O2)[C@H](C)[C@@H](O[C@@H]2O[C@H](C)C[C@H](N(C)C)[C@H]2O)[C@](C)(O)C[C@@H](C)/C(=N\OCOCCOC)[C@H](C)[C@@H](O)[C@]1(C)O [Roxithromycin] | 106
17 | CC1=C(/C=C/C(C)=C/C=C/C(C)=C/C(=O)O)C(C)(C)CCC1 [Tretinoin] | 109
18 | CCOC(=O)OC(C)OC1=C(C(=O)Nc2ccccn2)N(C)S(=O)(=O)c2ccccc21 (centres undefined) [Ampiroxicam] | 102
19 | CC(O)(P(=O)(O)O)P(=O)(O)O [Etidronate] | 96.9
20 | COC(=O)[C@H](c1ccccc1Cl)N1CCc2sccc2C1 [Clopidogrel] | 103

Row | Compound | relative cell viability
21 | C[C@H](CCC(=O)O)[C@H]1CC[C@H]2[C@@H]3[C@@H](O)C[C@@H]4C[C@H](O)CC[C@]4(C)[C@H]3CC[C@]12C [Ursodiol] | 106
22 | C[C@@H](O[C@H]1OCCN(Cc2nn(P(=O)(O)O)c(=O)[nH]2)[C@H]1c1ccc(F)cc1)c1cc(C(F)(F)F)cc(C(F)(F)F)c1 [Fosaprepitant dimeglumine] | 105
23 | CC(=O)Oc1ccc(C(c2ccc(OC(C)=O)cc2)c2ccccn2)cc1 [Bisacodyl] | 100
24 | Cc1cc(N)c2ccccc2[n+]1CCCCCCCCCC[n+]1c(C)cc(N)c2ccccc21 [Dequalinium chloride] | 104
25 | CC1CNc2c(cccc2S(=O)(=O)N[C@@H](CCCNC(=N)N)C(=O)N2CC[C@@H](C)C[C@@H]2C(=O)O)C1 (some centres undefined) [Argatroban] | 97.5
26 | CCCCNc1cc(C(=O)O)cc(S(N)(=O)=O)c1Oc1ccccc1 [Bumetanide] | 108
27 | CCCCC(=O)O[C@H]1CC[C@H]2[C@@H]3CCc4cc(O)ccc4[C@H]3CC[C@]12C [Estradiol valerate] | 103
28 | C[C@@](Cc1ccc(O)c(O)c1)(NN)C(=O)O [Carbidopa] | 100
29 | O=c1[nH]cc(F)c(=O)[nH]1 [Adrucil] | 94.1
30 | COc1ccccc1N1CCN(CC(O)COc2cccc3ccccc23)CC1 (centres undefined) [Naftopidil] | 101
31 | OC(CCN1CCCC1)(c1ccccc1)C1CCCCC1 (centres undefined) [Procyclidine HCl] | 89.9
32 | COc1ccc2cc1Oc1ccc(cc1)C[C@H]1c3c(cc4c(c3Oc3cc5c(cc3OC)CCN(C)[C@@H]5C2)OCO4)CCN1C [Cepharanthine] | 91.7
33 | C=C1CC[C@H](O)C/C1=C/C=C1\CCC[C@]2(C)[C@@H]([C@H](C)/C=C/[C@H](C)C(C)C)CC[C@@H]12 [Vitamin D2] | 99.8
34 | COc1cccc2c1C(=O)c1c(O)c3c(c(O)c1C2=O)C[C@@](O)(C(=O)CO)C[C@@H]3O[C@H]1C[C@H](N)[C@H](O)[C@H](C)O1 [Doxorubicin] | 44
35 | CCOC(=O)c1c(C)n(C)c2ccc(O)cc12 [Mecarbinate] | 102
36 | O=C(c1ccc(OCCN2CCCCC2)cc1)c1c(-c2ccc(O)cc2)sc2cc(O)ccc12 [Evista] | 107
37 | CC(=O)O[C@H]1CC[C@@]2(C)C(=CC[C@@H]3[C@@H]2CC[C@]2(C)C(c4cccnc4)=CC[C@@H]32)C1 [Abiraterone Acetate] | 103
38 | CN(Cc1cc(Br)cc(Br)c1N)C1CCCCC1 [Bromhexine HCl] | 96.2
39 | C#CCN[C@@H]1CCc2ccccc21 [Rasagiline mesylate] | 96.7
